Hits are enriched below; roughly 5.9% of the tested compounds scored in any of these assays.
GLP1R inv ag = acts as inverse agonist at human GLP-1 receptor | HEK293 GLP-1R CRE-luciferase, luminescence, 24 h; GLP-1R form is constitutively active | Potency, µM (series often up to 38.3 µM), most hits filed as inhibitors | 1.6% of 410,000 active; also: nearly all actives have a fitted effect of over 55% in size
Target sequence (P43220 whole entry, looked up): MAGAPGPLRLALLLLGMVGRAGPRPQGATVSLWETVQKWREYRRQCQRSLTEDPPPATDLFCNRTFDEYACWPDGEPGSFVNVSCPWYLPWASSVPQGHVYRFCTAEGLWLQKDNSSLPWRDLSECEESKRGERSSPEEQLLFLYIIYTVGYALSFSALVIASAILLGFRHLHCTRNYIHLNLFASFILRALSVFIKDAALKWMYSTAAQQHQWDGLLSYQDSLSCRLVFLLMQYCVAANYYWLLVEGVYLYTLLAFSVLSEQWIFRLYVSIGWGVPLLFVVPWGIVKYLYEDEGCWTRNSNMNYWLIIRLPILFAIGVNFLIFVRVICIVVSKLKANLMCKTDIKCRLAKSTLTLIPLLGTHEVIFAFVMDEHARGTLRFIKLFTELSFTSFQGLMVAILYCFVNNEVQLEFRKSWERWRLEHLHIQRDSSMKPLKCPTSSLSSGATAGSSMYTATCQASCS
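Inverse agonists were sought by their lowering of basal cAMP reporter luciferase output in HEK293 cells stably carrying constitutively active human GLP-1R, after 24 h compound treatment.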
GLP1R cytotox = cytotoxic in the GLP-1 receptor inverse agonist counter-screen. HEK293 cAMP-luciferase reporter cells, luminescence, 24 h. Potency, µM (top dose mostly 38.3 µM), usual class: inhibitors. 0.13% of 410,000 active. AID 624418;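 also: loss of luciferase light is scored as toxicity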
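MLSMR compounds, 24 hr on cells at 37 deg C/5% CO2; luminescence after luciferase reagent (12 min RT). Inhibition counted as the undesired cytotoxic outcome.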
Gal4-VP16 FLuc = Gal4-VP16 reporter inhibition counter-screen; Drosophila S2 Gal4-VP16 UAS-luciferase, luminescence, 20 h; Potency, µM (doses to about 53.6 µM), actives largely listed as inhibitors; 3.5% of 310,000 active;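 also: Gal4-VP16 expression switched on by copper sulfate through the metallothionein promoter; nearly all actives have a fitted effect of over 50% in size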
GLP1R ag = agonists of human GLP-1 receptor; P43220; HEK293 GLP-1R CRE-luciferase, luminescence, 4-6 h; cells express a hypersensitive GLP-1R form; Potency, µM (doses to about 45.6 µM), actives largely listed as activators; 0.007% of 380,000 active; AID 624172
RORgamma inh = ROR gamma (mouse) transcription inhibition; P51450; Drosophila S2 Gal4-RORgamma UAS-luciferase reporter, 20 h; Potency, µM (highest dose often 53.6 µM), actives largely listed as inhibitors; 5.4% of 310,000 active; AID 2551; also: nearly all actives have a fitted effect of over 60% in size
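Drosophila S2 cells stably expressing Gal4-DBD/mouse RORγ fusion under metallothionein promoter plus UAS-luciferase; compound 1 h, then 700 uM CuSO4 induction for 20 h at ambient temperature; inhibition read as reduced luminescence.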
Each line names hits and unclear results; the compound was inactive in the other large screens. Calls follow the shape of the dose curve; as a rule, active = well fitted curve in the direction sought with a large enough effect; inconclusive = small, poorly fitted or top-dose-only effect, or another doubt; inactive = no such curve, though single readings can be large; an effect the other way counts as inactive or inconclusive.

CCCSc1ncc(Cl)c(C(=O)Nc2ccc(OC)cc2OC)n1	none (no result: Gal4-VP16 FLuc, GLP1R ag, RORgamma inh)
Cc1cc(=O)[nH]c(N/N=C/c2c[nH]c3ccccc23)n1	none
COc1ccc2c(c1)sc1ncc(C(=O)NCc3cccc(Cl)c3)c(=O)n12	none (no result: Gal4-VP16 FLuc, GLP1R ag, RORgamma inh)
C[C@H]1COC(=O)O1	none (no result: GLP1R inv ag, GLP1R cytotox, GLP1R ag)
Cc1cccc(NC(=S)NNC(=O)c2ccccc2OC(F)F)c1	Gal4-VP16 FLuc inconclusive, RORgamma inh inconclusive
Cc1nc(-c2ccccc2)sc1-c1ccc(SCC(=O)NCc2ccc(F)cc2)nn1	none (no result: Gal4-VP16 FLuc, GLP1R ag, RORgamma inh)
COc1ccccc1C(=O)OCc1cc(=O)n2nc(C3CC3)sc2n1	none (no result: Gal4-VP16 FLuc, GLP1R ag, RORgamma inh)
Cc1ccc(O)c(CNc2cccc3cccnc23)c1	GLP1R inv ag inconclusive
Cc1csc(SCC(=O)c2cc(C)n(Cc3cccs3)c2C)n1	GLP1R inv ag inconclusive, Gal4-VP16 FLuc 8.9µM, RORgamma inh 6.3µM
CCOC(=O)C1=C(C)NC(=S)NC1c1ccc(OC(=O)c2ccco2)cc1 (configuration not stated)	none
CC(=O)c1cccc(NC(=S)N2CCc3ccccc32)c1	GLP1R inv ag inconclusive, Gal4-VP16 FLuc inconclusive, RORgamma inh inconclusive
Cc1ccc2c(c1)nnn2C1CCN(S(=O)(=O)c2ccc(C(=O)N3C(C)CCCC3C)cc2)CC1 (configuration not stated)	GLP1R inv ag 4µM, Gal4-VP16 FLuc 16µM, RORgamma inh inconclusive
CCOC(=O)C(C(=O)N(C)C)c1ncc(C(F)(F)F)cc1Cl (configuration not stated)	none
COc1cc(C(=O)OCC(=O)Nc2nnc(-c3ccccc3)o2)cc(OC)c1OC	none (no result: Gal4-VP16 FLuc, RORgamma inh)
COc1ccc(-c2csc(Nc3ncccc3C)n2)cc1OC	GLP1R ag inconclusive, RORgamma inh 3.5µM
S=C(N/N=C/c1ccc(Cl)cc1)N1CCOCC1	Gal4-VP16 FLuc 1.8µM, RORgamma inh 0.35µM
CC(=O)Nc1ccc(NC(=O)c2ccc(S(=O)(=O)N(C)c3ccccc3)cc2)cc1	GLP1R inv ag inconclusive (no result: Gal4-VP16 FLuc, RORgamma inh)
CN(C(=O)Nc1ccc(Cl)cc1Cl)[C@H]1c2cc(Br)ccc2OC[C@H]1CO	GLP1R inv ag inconclusive, Gal4-VP16 FLuc inconclusive, RORgamma inh 2.8µM
NNC(=O)CNC(=O)c1ccccc1F	RORgamma inh inconclusive
CCCN(CC1CC1)C(=S)NC(=O)C1CC1	Gal4-VP16 FLuc 12.6µM, RORgamma inh 3.98µM
CNC(=O)CC1C(=O)N(c2ccc(Cl)cc2)C(=S)N1NC(=O)c1cccc(F)c1 (configuration not stated)	RORgamma inh inconclusive
O=C(NC(=S)N1CCN(c2ccc(Cl)cc2[N+](=O)[O-])CC1)c1cccs1	GLP1R inv ag 10µM, GLP1R cytotox 5.6µM, RORgamma inh 0.28µM (no result: Gal4-VP16 FLuc)
COc1ccccc1NC(C)C(=O)N/N=C/c1ccccc1OCc1cccc(Br)c1 (configuration not stated)	GLP1R inv ag inconclusive, GLP1R cytotox inconclusive
CN(CCCNC(=O)c1cc2c(Cl)nc3ccccc3c2s1)Cc1ccccc1	GLP1R inv ag inconclusive, GLP1R cytotox inconclusive, Gal4-VP16 FLuc 11.2µM, RORgamma inh inconclusive
C/C=C1\NC(=O)[C@H]2CSSCC/C=C\[C@H](CC(=O)N[C@H](C(C)C)C(=O)N2)OC(=O)C(C(C)C)NC1=O (some centres not stated)	none (no result: GLP1R inv ag, GLP1R cytotox, Gal4-VP16 FLuc, RORgamma inh)
Cc1ccc(N2C(=O)CC(Sc3ncn[nH]3)C2=O)cc1C (configuration not stated)	Gal4-VP16 FLuc inconclusive, RORgamma inh inconclusive
O=C(CNC(=O)c1ccccc1Cl)c1ccccc1	RORgamma inh 8.9µM
Cc1cccc(NC(=S)NNc2cccc(Cl)c2)c1	GLP1R inv ag 10µM, Gal4-VP16 FLuc inconclusive, RORgamma inh 2µM
CCCCCCCCNc1ncnc2ccccc12	Gal4-VP16 FLuc 0.35µM, RORgamma inh 2.2µM
CCC(C)(C)c1ccc(OCCCC[n+]2cccc(C)c2)c(C(C)(C)CC)c1	GLP1R inv ag 10µM, Gal4-VP16 FLuc 13µM, RORgamma inh inconclusive
O=C(O)/C=C/c1cn(Cc2ccccc2)nc1-c1ccccc1	none
Cc1ccc(C2CC(c3cccs3)=NN2C(=O)CCl)cc1 (configuration not stated)	GLP1R inv ag inconclusive, Gal4-VP16 FLuc inconclusive, RORgamma inh 18µM
COc1ccc(S(=O)(=O)N2CCCCCC2)cc1C(=O)N(C)CC(=O)Nc1ccc(Cl)c(Cl)c1	GLP1R inv ag 10µM (no result: Gal4-VP16 FLuc, RORgamma inh)
CC(C)NC(=S)NNc1nc2ccccc2s1	Gal4-VP16 FLuc 4µM, RORgamma inh 2.5µM
Cc1nn(-c2ccccn2)c2c1C(c1ccsc1)C1=C(CCCC1=O)N2 (configuration not stated)	Gal4-VP16 FLuc inconclusive, RORgamma inh inconclusive
CC(NC(=O)CCCCCN1C(=O)c2ccccc2C1=O)c1ccc2c(c1)CCCC2 (configuration not stated)	GLP1R cytotox inconclusive, RORgamma inh inconclusive
O=c1[nH]c(N/N=C/c2cc3c(cc2[N+](=O)[O-])OCO3)nc2ccccc12	none
Cc1c(Cl)cccc1NC(=S)NCCc1ccc(F)cc1	GLP1R inv ag inconclusive, GLP1R cytotox inconclusive, Gal4-VP16 FLuc 3.5µM, RORgamma inh 4.5µM
Cc1ccc(OCC(O)CNC(C)c2ccccc2)cc1C (configuration not stated)	GLP1R inv ag 5µM
CC1(O)/C=C\C=C(\CO)C2CC(C)(C)C2(O)CC1 (configuration not stated)	none (no result: GLP1R inv ag, GLP1R cytotox, GLP1R ag)
OCCN1CCN(CC/C=C2/c3ccccc3CSc3ccccc32)CC1	GLP1R inv ag 8.9µM, GLP1R cytotox inconclusive (no result: Gal4-VP16 FLuc, RORgamma inh)
N#C/C(=C(/O)COC(=O)CCc1ccc(S(=O)(=O)N2CCOCC2)cc1)c1nc2ccccc2[nH]1	GLP1R inv ag inconclusive, GLP1R cytotox inconclusive, Gal4-VP16 FLuc 20µM, RORgamma inh 8.91µM
Cc1ccc(-c2nc(-c3ccccn3)no2)cc1	GLP1R inv ag 0.89µM, Gal4-VP16 FLuc 2µM, RORgamma inh 0.89µM
CCCC(=O)NC(c1cccs1)c1cc([N+](=O)[O-])c2cccnc2c1O (configuration not stated)	Gal4-VP16 FLuc 4µM, RORgamma inh 5.6µM
Cc1cc(NCCN2CCOCC2)n2nc(C)c(-c3ccccc3)c2n1	GLP1R inv ag inconclusive, Gal4-VP16 FLuc 10µM, RORgamma inh 8.9µM
Brc1cc2c(cc1C1OCCO1)OCO2	none (no result: Gal4-VP16 FLuc, RORgamma inh)
Cc1ccc2nc(-c3cccnc3)oc2c1	none
CN(C)c1ccc(N2C(=O)CC(Sc3ccccc3C(=O)O)C2=O)cc1 (configuration not stated)	Gal4-VP16 FLuc 16µM, RORgamma inh inconclusive
CCC(C)NC(=S)N1CCN(C(c2ccccc2)c2ccccc2)CC1 (configuration not stated)	GLP1R inv ag inconclusive, Gal4-VP16 FLuc inconclusive, RORgamma inh 11µM
COc1cc(Cl)c(NS(=O)(=O)c2ccc3[nH]c(=O)ccc3c2)c(OC)c1	none (no result: Gal4-VP16 FLuc, RORgamma inh)
C/C(=C\C(=S)Nc1ccccc1)Nc1ccccc1	GLP1R inv ag inconclusive, GLP1R cytotox inconclusive, Gal4-VP16 FLuc inconclusive, RORgamma inh 10µM
CCCCN1CC(c2nc3ccccc3n2CCCCOc2cc(C)ccc2C)CC1=O (configuration not stated)	GLP1R inv ag inconclusive (no result: Gal4-VP16 FLuc, GLP1R ag, RORgamma inh)
CCc1ccc(NCc2cc3ccc(OC)cc3n(CC(=O)Nc3ccccc3C)c2=O)cc1	none (no result: Gal4-VP16 FLuc, RORgamma inh)
COc1cccc(/C=C/C(=O)Nc2ccc3c(c2)OCCO3)c1OC	Gal4-VP16 FLuc inconclusive, RORgamma inh 1.1µM
N#C/C(=C(/O)COC(=O)c1ccc2c(c1)OCCO2)c1nc2ccccc2[nH]1	GLP1R inv ag inconclusive, RORgamma inh inconclusive
CC1=C(C(=O)NC2CCCc3c2cnn3-c2cccc(C)c2C)OCCO1 (configuration not stated)	Gal4-VP16 FLuc 11µM, RORgamma inh inconclusive
Cc1cc(C(=O)COC(=O)c2ccccc2O)c(C)n1CC1CCCO1 (configuration not stated)	GLP1R inv ag inconclusive (no result: Gal4-VP16 FLuc, RORgamma inh)
Cc1ccc(N=Cc2cc(Cc3ccccc3Cl)cc([N+](=O)[O-])c2O)c(O)c1	GLP1R inv ag inconclusive, Gal4-VP16 FLuc 4.5µM, RORgamma inh 6.3µM
